The text below walks through data of ChEMBL document CHEMBL3988442, “University of Dundee, Small-Polar-MMV Screening Library” (2021).

SMILES strings stand for the structures. Screen size: about 48,000 compounds; about 13,000 (27%) showed an effect of 50% or more. The list shows a part of the results.

The subject of this experiment is Wolbachia pipientis. Description: Anti-Wolbachia Cell-Based Screen. Type of experiment: functional. Also noted: scale not given: in the data most compounds retested in dose-response had high values. The conditions noted are these: 5 µM.
On to `Cc1ccc(C(O)CNCc2c(C(C)C)nn(C)c2N(C)C)cc1` (stereo unspecified), for which the “Percent Effect” value is 2.504%.

Turning to `O=C(NCc1ccccc1CN1CCCC1)Nc1cccnc1`, the “Percent Effect” value is recorded as 1.889%. The figure for `CC(C)c1nc(CNc2ccc(CNS(C)(=O)=O)cc2)cs1` is -10.73%; for `CCn1cc(CN2CCCN(C(=O)c3ccoc3C)CC2)cn1` it is 105.3%; for `COc1cccc(NC(=O)N2CCC(O)(C(F)(F)F)C2)c1` (stereo unspecified) it is -18.52%. In the case of `CCCC(=O)NCC(=O)Nc1cc(F)ccc1SCC(F)F`, the “Percent Effect” value is 9.844%. To `O=C(NC[C@H]1OC[C@@H](NC2COC2)[C@@H]1O)Nc1ccccc1` belongs 4.366%; to `O=C(c1nnn(-c2ccc(F)cc2)n1)N1CCC(O)CC1`, 1.522%; to `CC(C)N[C@@H]1CC[C@@H]1NC(=O)c1ccccc1OC(F)(F)C(F)F`, -9.491%. To `CCOC(=O)N1CCN(c2nc(NC)c3ccccc3n2)CC1` belongs -5.868%; to `CC(C)(C)OC(=O)NC1(c2noc(-c3ccco3)n2)CCC1`, -13.08%; to `COc1c(CNC(c2ccc(F)cc2)c2nccn2C)c(C)nn1C` (stereo unspecified), -17.53%.

Turning to `CCN(CC)c1ccc(NS(=O)(=O)c2cnn(C(C)C)c2)cn1`, the “Percent Effect” value is -6.938%. To `OC1(CNC2CCN(Cc3ccncc3)CC2)CCc2ccccc21` (stereo unspecified) belongs 9.315%; to `Cc1cccc(CN2CCC3(CC2)COC(COCC2CC2)C3)n1` (stereo unspecified), 102.1%; to `CCn1c(C)nnc1CN(C)C1CCN(CCOc2ccccc2)C1` (stereo unspecified), 149.5%. The figure for `CCN(Cc1csc(C)n1)c1cccc(CO)c1` is 19.84%; for `CCOCC1CN(C(=O)Cc2ccsc2)Cc2ccnn2C1.O=C(O)C(F)(F)F` (stereo unspecified) it is 4.742%; for `CS(=O)(=O)N1C[C@H]2CCCN(Cc3ccsc3)[C@H]2C1.O=C(O)C(F)(F)F` it is -0.02998%. For `O=C(O)C(F)(F)F.c1cnc(N2CCO[C@H]3CN(CC4CCC4)C[C@H]32)cn1`, the “Percent Effect” value turned out to be 107.5%.

With `Cc1cc2cccc(C(=O)N3CCOC4(CNCCOC4)C3)c2o1` (stereo unspecified), the “Percent Effect” value was -17.55%.

On to `CC(O)C(=O)N1CCC(c2[nH]ncc2-c2ccccc2)CC1` (stereo unspecified), for which the “Percent Effect” value is listed as 105.3%. To `CN(C)CC1(O)CCCN(c2nc(-c3ccccc3)no2)CC1` (stereo unspecified) belongs -0.08727%.

As to `CNC(=O)[C@@H]1C[C@@H](NC(=O)CCCc2cccs2)CN1C1CCOCC1`, the “Percent Effect” value stood at -14.74%. Take `CC(C)N[C@@H]1CO[C@H](CNC(=O)Nc2ccccc2)[C@H]1O`: the “Percent Effect” value is given as -15.53%.

On to `Cc1nnc([C@H]2CCN(CCCc3ccccc3)C2)o1`, for which the “Percent Effect” value is -2.923%. For `Cc1noc(C)c1CN(C)Cc1csc(-c2ccc(C(C)C)cc2)n1`, the “Percent Effect” value is reported as -1.572%. `CN(C(=O)c1cnc(N2CCOCC2)nc1)C1Cc2ccccc2C1`: the “Percent Effect” value is -2.733%. With `C=C(C)COc1ccccc1NC(=O)N1CCOCC1CO` (stereo unspecified), the “Percent Effect” value was 6.942%.

With `COc1ccc2c(C)c(C(=O)NC3CCN(S(C)(=O)=O)CC3)oc2c1`, the “Percent Effect” value was 1.038%. On to `Cc1nc(Nc2nccs2)cc(C2CCCN2C2CCOCC2)n1` (stereo unspecified), for which the “Percent Effect” value stood at -3.7%.

As to `Cc1cc(C)c(CNC(=O)N2CCN(c3ncccn3)CC2)c(=O)[nH]1`, the “Percent Effect” value is -5.06%.

For the compound `COc1ccc(CN2CCC3(CC2)C(C(=O)O)CC(=O)N3C)cc1Cl` (stereo unspecified), the “Percent Effect” value is recorded as 2.306%. The figure for `Cc1nc(-c2nc(C(=O)N3CCOCC3)c3ccccn23)cn1C(C)C` is -8.689%; for `Cc1occc1C(=O)N1CCC2(CCCN(CC3CCC3)C2=O)C1` (stereo unspecified) it is -0.1295%; for `CN(C)Cc1nn(C)c2c1CN(C(=O)c1cccc(C#N)c1)C2` it is 110.3%. For `Cc1cccc(=O)n1CCCNc1nc(N(C)C)nc2c1CCNCC2`, the “Percent Effect” value is -26.54%.

For the compound `COc1ccnc(C(=O)N2CCCC(c3noc(C)n3)C2)c1` (stereo unspecified), the “Percent Effect” value is given as -1.667%. With `CN(C)C(=O)CO[C@H]1CO[C@@]2(CCN(Cc3ccoc3)C2)C1`, the “Percent Effect” value is given as -7.87%. `Cc1cc(C)nc(NC2CCCN(CCCc3ccccc3)C2)n1` (stereo unspecified): the “Percent Effect” value was found to be 120.4%.

Turning to `Cc1cc(C(=O)Nc2ccn(CCCN3CCCC3)n2)c(C)o1`, the “Percent Effect” value is given as 100.8%. As to `CC1COCCN1C(=O)c1cnccn1` (stereo unspecified), the “Percent Effect” value turned out to be 93.18%. With `COCCN(Cc1ccc(C)o1)C(=O)Nc1nnc(C(F)F)s1`, the “Percent Effect” value is listed as -29.25%. Take `CCc1cn[nH]c1C1CCCN(C(=O)c2cnc(NC(C)C)nc2)C1` (stereo unspecified): the “Percent Effect” value is reported as -3.348%. To `COC(=O)CNC(=O)CC1COc2ccc(C(=O)N(C)C)cc2N1C` (stereo unspecified) belongs -21.78%; to `COc1cccc2c1OCC(C(=O)N1CCN(S(C)(=O)=O)CC1)C2` (stereo unspecified), 0.5994%; to `CC(C)c1nc2n(n1)CC(NCc1nc(-c3ccccn3)no1)CC2` (stereo unspecified), 1.998%.

With `O=C(C1CC2(CCNCC2)CN1)N1CCN(c2cccc(Cl)c2Cl)CC1` (stereo unspecified), the “Percent Effect” value stood at 3.67%. To `CC(C)c1cc(C(=O)N2CCN(c3ncc4c(n3)CCOC4)CC2)on1` belongs 106.5%.

Regarding `CN1CCCC1c1cc2cccnc2n1Cc1ccc(F)cc1.Cl` (stereo unspecified), the “Percent Effect” value was found to be 120.9%. Turning to `CC(C)Oc1ncc(C(=O)N2CCC(NC(=O)C3CC3)CC2)cc1Cl`, the “Percent Effect” value is reported as -2.3%. To `CC(C)CN1CCCn2nc(CNC(=O)Cc3cccc(O)c3)cc2C1` belongs 6.027%. Consider `CCN(CC)C(=O)Nc1ccc(N2CCSCC2)cc1C`, for which the “Percent Effect” value is reported as -12.7%. To `COc1ccc(CCC(=O)N2CCCC2Cn2cc(C)cn2)cc1F` (stereo unspecified) belongs -0.1438%; to `CC(C)Oc1ccccc1C(=O)NC1CC(=O)N(CC(F)(F)F)C1` (stereo unspecified), -7.447%. To `CN(C)CCOCc1nnc2n1CCN(c1cnccn1)CC2` belongs 1.736%; to `O=C(CCn1cccn1)NCCOc1cccc(Cl)c1`, 87.31%.

As for `CCN1CCN(C)C2(CCN(Cc3ccsc3)CC2)C1=O.O=C(O)C(F)(F)F.O=C(O)C(F)(F)F`, the “Percent Effect” value worked out at 94.35%. Consider `CN(CC(F)F)C(=O)c1cn(-c2ccc(Br)cc2)cn1`, for which the “Percent Effect” value is listed as 1.903%. As to `Cc1ccccc1OCC1CCCN(C(=O)CN(C)C2CCNCC2)C1` (stereo unspecified), the “Percent Effect” value is 4.855%. In the case of `N[C@H]1CN(C(=O)c2ccccc2Oc2ccccc2)C[C@@H]1C1CC1`, the “Percent Effect” value was -0.964%. `CN(Cc1ccco1)C[C@H]1OC[C@@H]2CN(c3ncc(F)cn3)CC[C@@H]21.O=C(O)C(F)(F)F.O=C(O)C(F)(F)F`: the “Percent Effect” value is on record as 81.17%. The figure for `Cc1occc1C(=O)N1CCCC2(CCN(CCN3CCCC3)C2=O)C1.O=C(O)C(F)(F)F` (stereo unspecified) is -1.514%. On to `O=S1(=O)COCCN1Cc1ccc(Cl)c(F)c1`, for which the “Percent Effect” value is -18.76%. Consider `O=C(C1CCCCC1)N1CCN(Cc2nc(-c3ccco3)no2)CC1`, for which the “Percent Effect” value was determined as 98.36%. Regarding `O=C(CCSc1ccc(F)cc1)N1CCN(c2cnccn2)CC1`, the “Percent Effect” value was -10.65%.
